Results reported in PubChem BioAssay AID1159580 (chemical genetic matrix, 2015).
Out of some 5,500 compounds screened, about 2,000 (36%) were called active. Not shown: some 18% with an inconclusive outcome. No stated cut-off is given here; in the data, active means normalized growth mostly below about 0.91 (no sharp cut-off); inconclusive means no clear call, values can overlap the other calls; inactive means mostly above about 0.92. The list shows a part of the results.

Assay: chemical genetic growth profiling, strain panel (AID 1159580);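 further: tested at 20 µM; growth read once vehicle control cultures reached saturation at 30 °C; 1 = growth at the plate median or of vehicle wells; lower values mean less growth of the strain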
Details: S. cerevisiae deletion strains, growth OD

Measured: normalized growth

COc1ccc2c(c1)OCc1c-2oc2cc(OC)ccc12
active: locus YKL160W, strain elf1, hits give low values 0.748 | locus YKR001C, strain vps1, hits give low values 0.777 | locus YLL001W, strain dnm1, hits give low values 0.871 | locus YLR027C, strain aat2, hits give low values 0.8 | locus YLR039C, strain RIC1, hits give low values 0.446 | locus YLR221C, strain rsa3, hits give low values 0.762 | locus YLR258W, strain gsy2, hits give low values 0.895 | locus YLR262C, strain YPT6 (second series), hits give low values 0.387 | locus YLR262C, strain YPT6, hits give low values 0.505 | locus YLR320W, strain mms22, hits give low values 0.625 | locus YLR342W, strain FKS1, hits give low values 0.73 | locus YML120C, strain ndi1, hits give low values 0.842 | locus YMR058W, strain fet3, hits give low values 0.699 | locus YMR125W, strain sto1, hits give low values 0.877 | locus YMR205C, strain PFK2, hits give low values 0.694 | locus YMR231W, strain pep5, hits give low values 0.912 | locus YNL071W, strain lat1, hits give low values 0.502 | locus YNL307C, strain MCK1, hits give low values 0.858 | locus YNL322C, strain KRE1, hits give low values 0.874 | locus YOR070C, strain gyp1, hits give low values 0.836 | locus YOR083W, strain WHI5, hits give low values 0.812 | locus YOR106W, strain vam3, hits give low values 0.822 | locus YOR184W, strain ser1, hits give low values 0.821 | locus YOR265W, strain rbl2, hits give low values 0.928 | locus YOR270C, strain vph1, hits give low values 0.476 | locus YOR290C, strain snf2, hits give low values 0.834 | locus YPL051W, strain arl3, hits give low values 0.677 | locus YPL078C, strain atp4, hits give low values 0.764 | locus YPL240C, strain hsp82, hits give low values 0.915
inactive: locus YJR075W, strain HOC1, hits give low values 0.898 | locus YKL009W, strain mrt4, hits give low values 1.02 | locus YKL068W, hits give low values 1.01 | locus YKL085W, strain MDH1 (second series), hits give low values 0.984 | locus YKL085W, strain MDH1, hits give low values 0.984 | locus YKL190W, strain CNB1, hits give low values 1 | locus YKR026C, strain gcn3, hits give low values 0.988 | locus YKR091W, strain srl3, hits give low values 0.987 | locus YLL041C, strain sdh2, hits give low values 0.972 | locus YLR058C, strain SHM2, hits give low values 0.936 | locus YLR102C, strain apc9, hits give low values 1.01 | locus YLR113W, strain HOG1, hits give low values 0.928 | locus YLR268W, strain sec22, hits give low values 0.966 | locus YLR330W, strain CHS5, hits give low values 0.929 | locus YLR342W, strain FKS1 (second series), hits give low values 0.796 | locus YLR357W, strain rsc2, hits give low values 0.909 | locus YLR370C, strain arc18, hits give low values 0.94 | locus YLR371W, strain rom2, hits give low values 1.01 | locus YLR384C, strain iki3, hits give low values 1.01 | locus YLR418C, strain cdc73, hits give low values 0.901 | locus YML016C, strain PPZ1, hits give low values 0.978 | locus YML032C, strain rad52, hits give low values 0.959 | locus YML124C, strain tub3, hits give low values 1.01 | locus YMR078C, strain ctf18, hits give low values 1.01 | locus YMR129W, hits give low values 0.985 | locus YMR223W, strain ubp8, hits give low values 1.01 | locus YMR263W, strain SAP30, hits give low values 0.954 | locus YMR307W, strain GAS1, hits give low values 1 | locus YNL067W, strain RPL9B, hits give low values 0.92 | locus YNL153C, strain GIM3, hits give low values 0.968 | locus YNL183C, strain NPR1, hits give low values 0.888 | locus YNL209W, strain ssb2, hits give low values 0.965 | locus YNL233W, strain BNI4, hits give low values 0.9 | locus YNL248C, strain rpa49, hits give low values 0.894 | locus YNL250W, strain rad50, hits give low values 1.03 | locus YNL271C, strain bni1, hits give low values 1.01 | locus YNL298W, strain CLA4, hits give low values 1.03 | locus YNL322C, strain KRE1 (second series), hits give low values 0.955 | locus YNR049C, strain mso1, hits give low values 1 | locus YNR052C, strain pop2, hits give low values 1.02 | locus YOL012C, strain htz1 0.977 | locus YOL147C, strain pex11, hits give low values 1.01 | locus YOR001W, strain rrp6, hits give low values 0.896 | locus YOR061W, strain CKA2, hits give low values 1 | locus YOR069W, strain VPS5, hits give low values 0.956 | locus YOR080W, strain dia2, hits give low values 1 | locus YOR136W, strain idh2, hits give low values 1 | locus YOR144C, strain elg1, hits give low values 0.991 | locus YOR231W, strain MKK1, hits give low values 0.938 | locus YOR316C, strain cot1, hits give low values 1.02 | locus YPL106C, strain sse1, hits give low values 0.969 | locus YPL256C, strain CLN2, hits give low values 0.95 | locus YPR119W, strain clb2, hits give low values 0.998 | locus YPR141C, strain kar3, hits give low values 1.03 | locus YPR163C, strain tif3, hits give low values 1 | locus YPR167C, strain met16, hits give low values 0.992 | strain wtn01, hits give low values 0.983
